Screening results: PubChem BioAssay, National Center for Advancing Translational Sciences (NCATS)
AmpC no deterg = qHTS Inhibitors of AmpC Beta-Lactamase (assay without detergent); P00811; AmpC nitrocefin hydrolysis, absorbance 480 nm, 0.0001% Triton; 0.52% of 330,000 active; Potency, µM (highest dose often 57.1 µM), for the others: top-dose activity change, negative = inhibition, usual class: inhibitors;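 further: potency means the concentration at half of the fitted maximal effect; plate controls were no compound for no effect and no enzyme for full effect; nearly all actives have a fitted effect of over 20% in size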
Target sequence (P00811 whole entry, looked up): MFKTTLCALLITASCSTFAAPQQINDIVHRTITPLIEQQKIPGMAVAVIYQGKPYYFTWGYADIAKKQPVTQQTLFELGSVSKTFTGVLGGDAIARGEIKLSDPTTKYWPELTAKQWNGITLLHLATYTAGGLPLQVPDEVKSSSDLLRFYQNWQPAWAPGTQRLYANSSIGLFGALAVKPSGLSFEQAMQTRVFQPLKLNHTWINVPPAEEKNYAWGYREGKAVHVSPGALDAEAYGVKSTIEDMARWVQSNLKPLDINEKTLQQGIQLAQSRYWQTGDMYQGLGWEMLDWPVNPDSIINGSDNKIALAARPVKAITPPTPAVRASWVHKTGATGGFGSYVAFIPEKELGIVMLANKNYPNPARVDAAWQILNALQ
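AmpC (5.3 nM in the dispensed reagent) in 20 mM phosphate pH 7.0 with 0.01% (detergent screen) or 0.0001% Triton X-100 was preincubated with compounds for 15 min at room temperature. Nitrocefin was then added from an 800 uM solution, and hydrolysis was followed at 480 nm.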
SARS PLpro yeast-1 = qHTS of Yeast-based Assay for SARS-CoV PLP; 0.19% of 330,000 active; Potency, µM (doses to about 32.9 µM), for inactives: at the top dose activity, positive = growth rescue, hits mostly activators; S. cerevisiae expressing SARS-CoV PLpro, growth rescue; calls by dose curve; further: potency means the concentration at half of the fitted maximal effect; 0% is about no effect; nearly all actives have a fitted effect of over 55% in size
AMA1-RON2 inh = qHTS for Inhibitors of AMA1-RON; Towards Development of Antimalarial Drug Lead: Primary Screen. Potency, µM (titrated, usually from 58.2 µM), inactives show at the top dose activity change, negative = inhibition, most hits filed as inhibitors. Plasmodium falciparum AMA1 (3D7) - RON2 peptide interaction. AID 720542, 2013. 0.2% of 360,000 active. AlphaScreen AMA1-biotinylated RON2 peptide binding;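 further: potency means the concentration at half of the fitted maximal effect; 0% = vehicle wells and -100% = peptide control; nearly all actives have a fitted effect of over 45% in size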
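AMA1 (3D7) with his tag at 25 nM final met compounds first, then biotinylated RON2 peptide at 25 nM; detection used donor plus acceptor beads, 10 µg/mL apiece, read by AlphaScreen after 30 min at room temperature.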
Shiga toxin inh = A qHTS for Small Molecule Inhibitors of Shiga Toxin | AID 2315, 2010 | 9.2% of 290,000 active | Vero cells, Shiga toxin protein synthesis inhibition reporter | inhibition, % at 38.7 µM; in the data active means inhibition mostly above about 28%, no sharp cut-off; inactive means mostly below about 43%; further: 0% is about no effect
Cycloheximide cs = Cycloheximide Counterscreen for Small Molecule Inhibitors of Shiga Toxin. cell reporter, cycloheximide protein synthesis inhibition counterscreen. max response, %. 12% of 300,000 active. AID 2314, 2010; in the data active means max response mostly above about 13%, no sharp cut-off; inactive means mostly below about 14%; further: read at 38.3 µM for the half of the compounds with a filed dose; 0% is about no effect
AmpC inh detg = qHTS Inhibitors of AmpC Beta-Lactamase (assay with detergent) | AmpC hydrolysis of nitrocefin, absorbance 480 nm, 0.01% Triton | Potency, µM (doses to about 114 µM), inactives show at the top dose activity change, negative = inhibition, actives largely listed as inhibitors | 0.041% of 370,000 active | AID 485294, 2010;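 further: potency means the concentration at half of the fitted maximal effect; 0% = no-compound wells and -100% = no-enzyme wells; nearly all actives have a fitted effect of over 25% in size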
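AmpC (5.3 nM in the dispensed reagent) in 20 mM phosphate pH 7.0 with 0.01% (detergent screen) or 0.0001% Triton X-100 was preincubated with compounds for 15 min at room temperature. Nitrocefin was then added from an 800 uM solution, and hydrolysis was followed at 480 nm.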
SARS PLpro yeast-2 = qHTS of Yeast-based Assay for SARS-CoV PLP: Hit Validation; shares compounds with SARS PLpro yeast-1; yeast expressing SARS-CoV PLpro, growth phenotype rescue; calls only; 19% of 1,000 active; AID 652038, 2013; call rule not given here
Starred values were filed as active, the others as inactive; i = inactive; ? = inconclusive; / = no result given; + = active, no number; [ ] = dose if it differs, or a comment. This excerpt belongs to a sample that is enriched for hits. Unless noted, the call rests on the fitted dose curve; in most records, active means well fitted curve in the direction sought with a large enough effect; inconclusive means small, poorly fitted or top-dose-only effect, or another doubt; inactive means no such curve, though single readings can be large; an effect the other way counts as inactive or inconclusive.

SMILES	AmpC no deterg	SARS PLpro yeast-1	AMA1-RON2 inh	Shiga toxin inh	Cycloheximide cs	AmpC inh detg	SARS PLpro yeast-2
COc1ccc(C2C(C#N)=C(N)Oc3cc(O)ccc32)cc1 (stereo not given)	/	/	-10%	/	/	/	/
O=C(c1ccc(-n2c(SCc3cccc(F)c3)nc3ccccc3c2=O)cc1)N1CCOCC1	244%	3.2µM*	-12%	-12	-5	-3%	+
CC1(c2nnc(Cc3ccccc3)o2)CC(c2ccc(OC(F)(F)F)cc2)=NO1 (stereo not given)	58%	10µM*	104%	/	/	-13%	i
O=C(O)c1cc(NN=C2c3ccccc3-c3ccccc32)ccc1Cl	-19%	-6%	-8%	20	8	-7%	/
C/C(=N\NC(=O)c1ccc(CSc2nncn2C)cc1)c1ccc2ccccc2c1	-20%	?	-6%	3	-2	-3%	i
O=c1oc(-c2ccc([N+](=O)[O-])cc2)nc2ccc(O)cc12	-11%	-1%	-21%	3	17	?	/
O=C(Nc1nc2ccccc2s1)C1CCN(C(=O)c2ccco2)CC1	3%	-3%	4%	35	3	1%	/
COc1cc(NC(=S)NCc2ccc(S(N)(=O)=O)cc2)c(OC)cc1Cl	-25%	?	-3%	-13	1	?	i
O=C(O)c1ccc(NCc2ccc3c(c2)OCO3)cc1	-21%	?	2%	4	12	?	i
O=C(CSc1oc(-c2ccc(F)cc2)nc1S(=O)(=O)c1ccc(F)cc1)NCC1CCCO1 (stereo not given)	-16%	?	0%	-5	4	-10%	i
O=C(N/N=C/C1CC=CCC1)c1ccc(Cl)cc1O (stereo not given)	-19%	11µM*	23%	51	28*	6%	i
O=C(c1ccc(O)c(Cl)c1)N1CCN(S(=O)(=O)c2ccccc2)CC1	-25%	?	-2%	3	-3	-3%	i
CCN1C(=O)[C@H]2[C@H]3CN=C(SCC(=O)c4ccccc4)N3[C@@](C)(C(=O)OC)[C@H]2C1=O	-15%	/	106%	/	/	/	i
CC(Sc1n[nH]c(N)n1)C(=O)Nc1ccccc1-c1ccccc1 (stereo not given)	-17%	-7%	7%	10	2	-1%	/
COc1ccc(-c2nc(NC3=NCCCCC3)sc2C)cc1	-12%[11.4 µM]	-1%	-1%	14	8	-5%	/
c1ccc(N2CCN(c3cnccn3)CC2)nc1	-9%	-1%	0%	-11	-7	?	/
COc1cccc(-n2c(SCc3cc(=O)oc4cc(O)c(O)cc34)nc3ccccc3c2=O)c1	?	14µM*	33%	13	-3	-10%	i
COCCNC(=S)N1CCC(c2nc(-c3ccc(F)cc3)no2)CC1	-13%	3%	-2%	-6	-4	-9%	/
Cc1ccsc1C(=O)N1CCN(c2ccccn2)CC1	-4%	3%	-3%	/	-1	1%	/
COCC(=O)N(C)C[C@@H]1Oc2cc(Br)ccc2S(=O)(=O)N([C@H](C)CO)C[C@H]1C	/	/	2%	/	/	/	/
C#CC[N+](C)(C)CCCCCCCCCC	14%	3.2µM*	5%	-14	-5	-5%	i
C/C(=N\NC(=O)CCCNc1ccc(C)cc1)c1ccccn1	-36%	?	46%	-4	-3	?	+
Cc1cc(C)c2c(=O)[nH]c(SCC(=O)N(C)C)nc2n1	-18%	3%	0%	12	-4	-5%	/
Cn1ncc(Cl)c1C(=O)N/N=C/c1ccccn1	-8%	?	78%	32	20*	-14%	+
CCSc1ccccc1C(=O)N1CCN(c2ccccc2F)CC1	26%	?	-16%	-10	-2	2%	i
SMILES	AmpC no deterg	SARS PLpro yeast-1	AMA1-RON2 inh	Shiga toxin inh	Cycloheximide cs	AmpC inh detg	SARS PLpro yeast-2
CNC(=O)Oc1cccc(-c2cn3cc(OC(=O)NC)ccc3n2)c1	-28%	11µM*	10%	+	37*	-12%	+
Clc1ccc(-c2nnc(C3CC3)o2)cc1	0%	-5%	-3%	46	27	3%	/
COc1ccc(CCNC(=O)CCNC(=O)c2ccc(Br)cc2)cc1OC	8%	?	6%	-14	-1	1%	i
CNS(=O)(=O)c1cn(CC(=O)Nc2ccc(C)cc2C)cc1S(=O)(=O)NC	/	/	/	/	/	18%	/
CC(O)CC(=O)NOCc1ccccc1 (stereo not given)	-17%	?	-10%	/	/	/	i
O=C(CSc1nc(-c2ccco2)cc(C(F)(F)F)n1)Nc1ccc2c(c1)OCO2	-36%	?	-9%	3	1	-7%	+
Cc1nc([N+](=O)[O-])c(Br)n1Cc1ccccc1	2%	0%	-4%	-18	-2	3%	/
CCCCCCN(C(=O)CCCCCN1C(=O)NC(c2ccc(-c3ccccc3)cc2)C(C(=O)OCc2ccccc2)=C1C)C(C(=O)NCCCC)c1ccc(OCC(=O)OC)c(C(=O)OC)c1 (stereo not given)	36%	2%	/	-1	-7	4%	/
COc1cc(C(=O)Nc2ccc3nc(SCc4ccc(C)cc4)sc3c2)cc(OC)c1OC	/	/	/	/	/	21%	/
Cc1onc(-c2ccccc2)c1C(=O)NC(=S)NNC(=O)c1ccccc1O	-34%	4.5µM*	9%	4	-3	-12%	i
O=C(CCNC(=O)c1ccccc1Cl)Nc1ccc(Cl)c(C(F)(F)F)c1	5%	3.5µM*	0%	-7	4	9%	i
C=CCN1C2CCCC1CC(NC(=O)Nc1cccc(C(C)=O)c1)C2 (stereo not given)	-20%	-3%	0%	-23	5	6%	/
CC(=O)Nc1ccc(NC(=O)Cc2sc(C)nc2-c2ccc(C)cc2)cc1	-22%	?	-5%	-9	-4	-4%	i
O=C(NNC(=O)c1cc(Cl)ccc1O)c1cccc(S(=O)(=O)N2CCOCC2)c1	-22%	?	61%	/	/	-18%	+
Cc1cccc2sc(NC(=O)CCn3cccc3)nc12	-27%	-1%	-17%	28	9	9%	/
COc1ccc(C2=NNC(=O)CC2)cc1	-10%	?	5%	7	5	-4%	i
O=C(CNC(=O)c1ccco1)OC(C(=O)c1ccccc1)c1ccccc1 (stereo not given)	-41%	?	-4%	2	-4	-11%	i
